From ChEMBL document CHEMBL3988442, “University of Dundee, Small-Polar-MMV Screening Library” (2021)
About 13,000 (27%) of roughly 48,000 compounds showed an effect of 50% or more. The list shows a part of the results.

Each compound was assayed on Wolbachia pipientis (assay: Anti-Wolbachia Cell-Based Screen). Details: 5 µM.
Type: functional
Parameters: scale not given: in the data most compounds retested in dose-response had high values

| SMILES | Percent Effect [%] |
| --- | --- |
| O=C(COC[C@@H]1CC[C@H]2[C@H](CCN2Cc2ccco2)O1)N1CCCC1 | 94.38 |
| Cc1[nH]c2ccc(CNC(=O)c3ccc(CN4CCCC4)o3)cc2c1C | 16.58 |
| Cc1nc(COC[C@@]23CCC[C@@H]2CN(Cc2cnn(C)c2)C3)cs1 | 93.55 |
| CC(c1nccs1)N(C)S(=O)(=O)NCc1ccccc1 (stereo not drawn) | 97.09 |
| Fc1ccc(-c2cc(NCCC3CCOC3)n3nccc3n2)cc1 (stereo not drawn) | 40.16 |
| CC(C)(C)n1cc(C#N)cc1NC(=O)CCNC(=O)c1ccco1 | -15.76 |
| C/C=C(\C)CN1C[C@@H](NC(=O)c2ccc(O)c(Cl)c2)C[C@H]1C(=O)NCC | -9.176 |
| CS(=O)(=O)N1CCC[C@]2(C[C@@H](Oc3ncccc3F)CO2)C1.O=C(O)C(F)(F)F | -13.76 |
| O=C(Cn1cccn1)N1CCc2[nH]nc(-c3ccc4c(c3)OCO4)c2C1 | 1.932 |
| CNc1ccc(CC2CCCN(C(=O)c3cnc(C)nc3)C2)nn1 (stereo not drawn) | 2.499 |
| O=C(CNC(=O)c1c(F)cccc1Cl)Nc1ccc(F)cn1 | -31.04 |
| Cc1cnc(C(=O)N2CCCC(c3nccn3Cc3cscn3)C2)cn1 (stereo not drawn) | 3.931 |
| CCc1nc(C2CCCN(C(=O)CCn3ccccc3=O)C2)no1 (stereo not drawn) | -2.479 |
| COCCCN1CCC(NC2CSCCc3ccccc32)CC1 (stereo not drawn) | 3.161 |
| COc1nn(C)c2c1CCCN(C(=O)c1cnccn1)C2 | 102.6 |
| Cn1nc(CN2CCCC2)c2c1CN(C(=O)c1ccncc1F)CC2 | -1.138 |
| Cl.O=C(O)[C@@H]1CCCN1c1nccc(Nc2ccccc2)n1 | 110.6 |
| Cn1nccc1C(=O)N1CCOC(Cc2cccc(C(F)(F)F)c2)C1 (stereo not drawn) | -3.764 |
| O=C(O)C[C@@H]1CCN(C(=O)C2CCCC2)C[C@@H]1CCN1CCCCC1 | 3.998 |
| CCN1C(=O)C[C@@H]2[C@@H]1CCN2S(=O)(=O)c1cccc(C)c1 | -32.48 |

| SMILES | Percent Effect [%] |
| --- | --- |
| N#Cc1cc(CSCCN2CCOCC2)ccc1F | -6.22 |
| CC(=O)N1CCCN(CCn2nc3ccccn3c2=O)CC1 | 104.1 |
| CC(C)(C)n1nc(C2CC2)cc1C(=O)NC1CCN(CC(N)=O)CC1 | 124.1 |
| CCC(=O)NC1CCCN(C(=O)c2ccc(OCC3CC3)nc2)C1 (stereo not drawn) | -1.285 |
| O=C(NCCCc1ccco1)c1ccc(N2CCOCC2)cc1 | -6.417 |
| Cl.Cn1cc(CN2CCN(CC3(c4ccccc4)CC3)CC2)cn1 | 82.02 |
| Cc1nc(CNC(=O)NC2CCN(c3cccc(Cl)c3)C2)no1 (stereo not drawn) | 1.056 |
| O=C1CC(N(C(=O)c2ccc(Oc3ccccc3)cc2)C2CC2)C(=O)N1 (stereo not drawn) | -10.84 |
| Cc1cnc(C(=O)N2CC[C@H]3C[C@@H](c4nc(C)cs4)O[C@@H]3C2)cn1 | -16.87 |
| Cl.O=C(Nc1nc2c(s1)CNCC2)NC1CCCC1 | 156.5 |
| COC(=O)N1CCCC(C(=O)NCCc2c[nH]c3cc(C)ccc23)C1 (stereo not drawn) | 127.8 |
| CCCN(CC1CC1)C(=O)Cn1ccccc1=O | -7.373 |
| Cn1cnc(S(=O)(=O)NCCN2CCCCCC2=O)c1Cl | -2.808 |
| COCCCN1CC2(CCCN(c3ncc(Cl)cc3F)C2)CCC1=O (stereo not drawn) | -2.307 |
| Cc1ccc2c(c1)CCC2NCc1c(C)nn(CCO)c1C.Cl (stereo not drawn) | 9.193 |
| CS(=O)(=O)N1Cc2ccccc2CC2(CCN(Cc3ccccc3)C2)C1 (stereo not drawn) | 126.9 |
| CCC1=N[C@@]2(CC[C@@H]3CN(C(=O)NCc4ccccc4)C[C@@H]32)C(=O)N1 | -15.34 |
| O=C(Cn1cc(I)cn1)N1CCc2ccccc2C1 | 13.89 |
| CCC(CO)N(Cc1ccccn1)Cc1c[nH]nc1-c1ccc(F)cc1 (stereo not drawn) | -3.197 |
| CCn1cnnc1C1CCN(C(=O)COc2ccccc2)CC1 | 2.9 |

| SMILES | Percent Effect [%] |
| --- | --- |
| Cn1ccnc1CN1CCC2(CC1)COCCN(c1ncccn1)C2 | 118.1 |
| c1ccc(CCCN2CCN(c3ccc4nncn4n3)CC2)cc1 | 101.5 |
| COc1ccc(N2CCOCC3(CCCN(c4cnccn4)C3)C2)cc1 (stereo not drawn) | -9.239 |
| Cc1noc(NC(=O)c2ccc(OC(F)(F)F)cc2)n1 | 14.41 |
| CN(Cc1ccoc1)C(=O)CN1C(=O)OC(C)(C)C1=O | -7.956 |
| CCN(C)c1ccc(C(=O)N(CCOC)Cc2ccccn2)cc1 | -4.982 |
| Cn1c(CS(=O)(=O)c2ccc(Cl)cc2)cc(=O)n(C)c1=O | 2.461 |
| COCc1ncn2c1CN(C(=O)c1ccco1)CC2 | 113.2 |
| CN1CCCC(Cc2cc(N(C)C)ncn2)C1 (stereo not drawn) | 94.81 |
| Cc1ccc(C(=O)N(C)Cc2cc(Br)cs2)cn1 | 108.4 |
| Cc1ccc(N2CCCC(N(C)c3ncnc4c3CCC4)C2)nn1 (stereo not drawn) | 40.92 |
| O=C(c1ccc2nccn2c1)N(CCO)Cc1ccccc1F | -19.18 |
| F[C@@H]1CN(CC2CC2)C[C@@H]1OCc1nc2ccc(C(F)(F)F)cc2[nH]1 | -10.92 |
| COc1ccc(C(=O)N(C2CC2)C2CC(=O)NC2=O)cc1 (stereo not drawn) | -6.531 |
| Cc1ccc(C(=O)N[C@H]2CN(CCO)C[C@@H]2C2CC2)cc1Cl | 4.454 |
| CCS(=O)(=O)N(C)C1CCN(C(=O)c2ccc(Cl)cc2)CC1 | -4.195 |
| Cc1nc(CN2C(=O)CCC23CCN(Cc2cccn2C)CC3)cs1.O=C(O)C(F)(F)F.O=C(O)C(F)(F)F | 110.4 |
| Brc1cc(CNCc2nnc3n2CCC3)cs1.Cl | -5.919 |
